# Experimental data taken from the supplement of paper PMC10105736.
# A number with no mark means an inactive call.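 How the source made its calls: active = MAPPIT score above the 99th percentile of random reference set scores in the same batch; inactive = at or below it.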
# B1: mxt (protein)
# chain: MAHTHLGRAVKNIEAPRPLKTQSRSSLKNSYLVIEELIQLIDNVTVGLQSCNTTPESITLLLHNLRVHGPQLEAVSKDTLDRAFVVFRNASQDERLNITTRLKLLELIELRAKSWDNDDTIAYYKSKQQISNVELPSEYQYDAGVQPGAFSTSPTFGVSGGVGGVNDGAAAAAAAVFNAASAAAAAQAAAIAAVGTSNQQHMLLPPGEVIRNSGKFPKPTKIPGKTYCKDEVVIRNADSGKVMGIKGRRVHMIEELSETIISFQRVNPGAKERLVQITGPAEDKINYAKQLMEDTIRRNASPVRLEPAPAVGGSCSSLNSSNSDDAIVQPRTPTGSSLANRLSFNSAQNFMTATAAAQQISQQMHHQTHHLQHQQQQQVAAVAAAAAAAAHAQATAAAGKVLRPNQQLLMHSYSTNDASVGEYKFTVNVGQHLIKITGDCCELVRVAKLVLDDYFSSSEFLASIEAGAAFDGTSLVTTPSTPLPGAGPPQFWLPGTDSGIGLNCVVSSSANNNGEGDDEVFAEPSNGGSSTSNQNGLARSRRSHFSRKESTPETKGAREKGDLDDLAGTNSLKSNASRVSYDIEHLLYYSMSPHSWTLPTDWQKMQETAPSILRNKDLQDESQRFDGDKYLASIKTAAKRDIVAADEVETLDE
# B2: Adf1 (protein)
# chain: MHTLTAAIEMDKLDANLEQQFDLNLIEAVKLNPVIYDRSHYNYKHFVRKAQTWKQIAETLGVPEQKCTKRWKSLRDKFAREMKLCQESRWRYFKQMQFLVDSIRQYRESLLGKCANGSQSANQVADPSQQQQAQQQTVVDIFAQPFNGSATTSAQALTHPHEITVTSDAQLATAVGKDQKPYFYEPPLKRERSEEEHSDNMLNTIKIFQNNVSQAVSAEDQSFGMVVTDMLNTLGVRQKAEAKVHIIKYLTDMQLLAQHNKY
# B3: Eh (protein)
# chain: MNCKPLILCTFVAVAMCLVHFGNALPAISHYTHKRFDSMGGIDFVQVCLNNCVQCKTMLGDYFQGQTCALSCLKFKGKAIPDCEDIASIAPFLNALE
# B4: mRpS24 (protein)
# chain: MNFLKKLLPQVATEVQQLSRSGFHTSSVCCRVQSGRYRITTKRNRPLTYEMANPPHFIGHRKSWNSWNTSTMKDALRPSQTAIEDVFIRKFVTGTWHALVCSEVIIKRQHNTIRIAALIRQAITPRKMYFLIGYTEELLSYWMQCPVTLELQTVGDKKDVVFKYI
# B5: gus (protein)
# chain: MGQKISGGVKTVSRNDSQSTFKPIIPRELQADFVKPARIDILLDMPPASRDLQLKHSWNSEDRSLNIFVKEDDKLTFHRHPVAQSTDCIRGKVGLTKGLHIWEIYWPTRQRGTHAVVGVCTADAPLHSVGYQSLVGSTEQSWGWDLGRNKLYHDSKNCAGVTYPAILKNDEAFLVPDKFLVALDMDEGTLSFIVDQQYLGIAFRGLRGKKLYPIVSAVWGHCEITMRYIGGLDPEPLPLMDLCRRTIRQKIGRTNLEEHIQQLQLPLSMKTYLLYKNRR
# B6: CG1785 (protein)
# chain: MTAVEPATKKKRISKKNKSAWRKTDIQDVEQFLEDQRQEERVGTFADKQDEDLFVVDSSLPKTKATVLSVKQKRKLNAKKPMRSYQALENTSKVQDPIAKRNHVRQKKNGRNIELEVCNPTKPRHRQANSDRAQYYVKLEQRLADKKNKKLDVEKDIWQEVDFRDEIPGLKDEKGWISRELALHTAGNIGKKVVKTHASLHHKTTKAKKFELPHPGMSYNPAPEDHQALIDQVVEREEGIIKKEQHLKRVTTSMFSKVTPEERDRRRLNEMSQGMDEEEGSELDEDVQTNGKKKEDDDEKPYHTINAPVENKKKSKQARRNELKQKELARQTELKRKLKQQTADLIRIKSIRHELDDEEEDLNDLKKRRKQRAEKAKFEPKRLGRHKFEEPDLDVNLPEDIAGNLRNVKTESSLLKDRFHTLQRNNMLPTTKLVSRKKSKVKRFERNSHKEPGVSYNDLKERRRAAAAAAKATANIKI
# B7: TfIIFbeta (protein)
# chain: MSKEDKEKTQIIDKDLDLSNAGRGVWLVKVPKYIAQKWEKAPTNMDVGKLRINKTPGQKAQVSLSLTPAVLALDPEEKIPTEHILDVSQVTKQTLGVFSHMAPSDGKENSTTSAAQPDNEKLYMEGRIVQKLECRPIADNCYMKLKLESIRKASEPQRRVQPIDKIVQNFKPVKDHAHNIEYRERKKAEGKKARDDKNAVMDMLFHAFEKHQYYNIKDLVKITNQPISYLKEILKDVCDYNMKNPHKNMWELKKEYRHYKTEEKKEEEHKSGSSDSE
# Key:
# Assay in all cases: MAPPIT interaction score (arbitrary units); higher = stronger binary interaction signal, active = hit call of the paper
# CG10841 = conditions: MAPPIT configuration: N-N; pair source set: screen_2
# CG11275 = conditions: MAPPIT configuration: N-N; pair source set: screen_1
# CG8159 = conditions: MAPPIT configuration: N-N; pair source set: Curagen_low_conf
# CG11327 = conditions: MAPPIT configuration: N-C; pair source set: screen_3
# CG11570 = conditions: pair source set: RRS
# MFS16 = conditions: MAPPIT configuration: N-N; pair source set: DPIM
# Tsp = conditions: MAPPIT configuration: N-N; pair source set: DPIM
# CG10874 = conditions: MAPPIT configuration: N-N; pair source set: Lit-BS-16
# RpL38 = conditions: MAPPIT configuration: N-N; pair source set: Curagen_high_conf
# bond = conditions: MAPPIT configuration: N-N; pair source set: Curagen_low_conf
# CG10483 = conditions: MAPPIT configuration: N-N; pair source set: DPIM
# CG4847 = conditions: MAPPIT configuration: N-N; pair source set: DPIM
# twin = conditions: MAPPIT configuration: N-N; pair source set: DPIM
# CG11596 = conditions: MAPPIT configuration: N-N; pair source set: Finley_Y2H
# 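Further: HEK293T cells with Epo stimulation, STAT-responsive firefly luciferase reporter, fold induction versus unstimulated cells divided by the larger fold induction of two negative controls lacking either bait or prey.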
binder,measurement,setting,value
B1,MAPPIT interaction score,CG10841,0.671
B2,MAPPIT interaction score,CG11275,2.6 (active)
same,MAPPIT interaction score,CG8159,-0.0528
B3,MAPPIT interaction score,CG11327,1.52
B4,MAPPIT interaction score,CG11570; MAPPIT configuration: N-C,0.0908
same,MAPPIT interaction score,CG11570; MAPPIT configuration: N-N,-0.09
same,MAPPIT interaction score,MFS16,0.186
same,MAPPIT interaction score,Tsp,0.192
B5,MAPPIT interaction score,CG10874,0.809
same,MAPPIT interaction score,RpL38,0.363
same,MAPPIT interaction score,bond,0.0719
B6,MAPPIT interaction score,CG10483,0.068
same,MAPPIT interaction score,CG4847,0.0294
same,MAPPIT interaction score,twin,-0.15
B7,MAPPIT interaction score,CG11596,0.174
